Test in all cases: DAPPL (digital affinity profiling via proximity ligation, sequencing); 10 mM Tris-HCl pH 7.5, 50 mM NaCl, 1 mM DTT, 4% glycerol, room temperature, 30 min; GST-TFs on glutathione beads, 16-mer random dsDNA library, 0.1% formaldehyde crosslink after washing; high values mean tight binding
Common to all, as to conditions: protein: recombinant; tags: N-terminal GST; dsDNA, one strand shown

One assay has as its target T1, ERF (Homo sapiens, UniProt P50548 1-548).
T1 sequence: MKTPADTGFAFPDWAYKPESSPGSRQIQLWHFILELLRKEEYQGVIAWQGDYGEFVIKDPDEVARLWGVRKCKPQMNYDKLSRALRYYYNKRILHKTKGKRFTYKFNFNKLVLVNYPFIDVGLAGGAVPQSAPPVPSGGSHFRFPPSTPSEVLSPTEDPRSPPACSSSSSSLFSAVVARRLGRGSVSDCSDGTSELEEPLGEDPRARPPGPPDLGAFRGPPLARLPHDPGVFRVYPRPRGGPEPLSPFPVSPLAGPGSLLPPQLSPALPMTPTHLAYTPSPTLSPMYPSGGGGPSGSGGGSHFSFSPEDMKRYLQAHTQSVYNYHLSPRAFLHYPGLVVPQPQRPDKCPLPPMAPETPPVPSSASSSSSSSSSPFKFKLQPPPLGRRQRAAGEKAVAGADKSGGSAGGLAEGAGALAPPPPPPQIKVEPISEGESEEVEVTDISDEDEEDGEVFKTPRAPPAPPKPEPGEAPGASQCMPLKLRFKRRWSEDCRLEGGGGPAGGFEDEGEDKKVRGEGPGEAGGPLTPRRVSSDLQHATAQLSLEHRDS
Put shortly:
(§1)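 Beads coated with glutathione captured GST-fused human transcription factors that had been expressed in yeast, and the factors were then given DNA barcodes and pooled with a tag-only sample. The pools were incubated with 200 nmole of a random double-stranded 16-mer DNA library in Tris/NaCl/DTT/glycerol buffer for 30 min at room temperature, washed, crosslinked with 0.1% formaldehyde and proximity-ligated with BsaI/T4 ligase at 37 °C for 1 h. PCR amplification and Illumina NextSeq500 sequencing came last. Binding signal is each hexamer's read frequency for a factor divided by its frequency for the tag-only sample.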

For the next assay, the target named is T2, ETV3L (Homo sapiens, UniProt Q6ZN32 1-361).
T2 sequence: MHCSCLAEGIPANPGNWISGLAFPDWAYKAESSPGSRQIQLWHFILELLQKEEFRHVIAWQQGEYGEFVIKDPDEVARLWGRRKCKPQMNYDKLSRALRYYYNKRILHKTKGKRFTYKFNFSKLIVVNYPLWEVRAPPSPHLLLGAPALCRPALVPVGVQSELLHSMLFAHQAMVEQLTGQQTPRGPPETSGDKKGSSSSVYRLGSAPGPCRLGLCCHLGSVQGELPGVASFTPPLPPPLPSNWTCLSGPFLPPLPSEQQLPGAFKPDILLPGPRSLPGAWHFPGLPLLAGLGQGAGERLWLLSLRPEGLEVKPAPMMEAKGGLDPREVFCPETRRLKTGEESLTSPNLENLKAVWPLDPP
The procedure, abridged: as §1

The target in the next assay is T3, ETS2 (Homo sapiens, UniProt P15036 1-469).
T3 sequence: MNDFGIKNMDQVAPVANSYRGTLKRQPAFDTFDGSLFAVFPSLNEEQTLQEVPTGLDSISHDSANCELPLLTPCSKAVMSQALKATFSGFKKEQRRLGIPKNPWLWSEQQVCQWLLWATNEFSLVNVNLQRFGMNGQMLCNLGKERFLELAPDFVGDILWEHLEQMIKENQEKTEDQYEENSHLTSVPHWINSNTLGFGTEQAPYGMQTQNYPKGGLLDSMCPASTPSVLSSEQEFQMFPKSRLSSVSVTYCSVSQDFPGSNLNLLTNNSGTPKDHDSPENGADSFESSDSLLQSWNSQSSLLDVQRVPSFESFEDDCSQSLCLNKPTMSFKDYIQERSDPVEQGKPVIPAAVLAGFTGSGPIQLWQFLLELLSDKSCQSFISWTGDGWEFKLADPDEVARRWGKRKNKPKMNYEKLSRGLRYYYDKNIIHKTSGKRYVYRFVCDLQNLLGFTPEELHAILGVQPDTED
Put shortly:
as §1

Another assay concerns the target T4, SPDEF (Homo sapiens, UniProt O95238 1-335).
T4 sequence: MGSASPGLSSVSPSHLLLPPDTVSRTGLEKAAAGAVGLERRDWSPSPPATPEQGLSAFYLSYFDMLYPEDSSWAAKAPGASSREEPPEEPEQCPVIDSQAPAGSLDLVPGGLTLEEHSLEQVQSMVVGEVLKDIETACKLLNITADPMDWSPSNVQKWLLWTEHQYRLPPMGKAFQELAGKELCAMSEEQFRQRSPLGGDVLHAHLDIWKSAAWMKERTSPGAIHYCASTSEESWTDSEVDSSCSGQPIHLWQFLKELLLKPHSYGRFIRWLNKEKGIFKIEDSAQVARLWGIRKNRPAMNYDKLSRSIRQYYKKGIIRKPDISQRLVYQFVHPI
The procedure, abridged: as §1

The next assay concerns the target T5, ETV7 (Homo sapiens, UniProt Q9Y603 1-341).
T5 sequence: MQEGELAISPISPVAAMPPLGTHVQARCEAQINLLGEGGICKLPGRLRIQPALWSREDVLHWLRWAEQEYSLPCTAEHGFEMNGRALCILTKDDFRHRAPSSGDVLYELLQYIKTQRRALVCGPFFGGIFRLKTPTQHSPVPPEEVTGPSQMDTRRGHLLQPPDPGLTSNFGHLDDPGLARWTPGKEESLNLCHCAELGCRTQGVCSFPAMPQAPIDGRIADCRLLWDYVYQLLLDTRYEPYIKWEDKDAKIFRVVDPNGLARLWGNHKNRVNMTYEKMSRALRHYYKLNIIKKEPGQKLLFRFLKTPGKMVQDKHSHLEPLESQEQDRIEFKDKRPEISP
Put shortly:
as §1

The target in another assay is T6, ELF5 (Homo sapiens, UniProt Q9UKW6-2 1-255).
T6 sequence: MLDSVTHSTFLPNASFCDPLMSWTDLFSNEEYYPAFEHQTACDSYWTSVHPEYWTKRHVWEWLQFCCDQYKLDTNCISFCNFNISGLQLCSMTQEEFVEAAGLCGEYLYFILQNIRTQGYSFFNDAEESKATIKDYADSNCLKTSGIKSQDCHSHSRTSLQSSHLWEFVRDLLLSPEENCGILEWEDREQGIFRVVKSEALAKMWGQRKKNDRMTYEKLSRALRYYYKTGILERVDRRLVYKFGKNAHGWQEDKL
The procedure, abridged: as §1

Another assay has as its target ETV6 (Homo sapiens, UniProt P41212 1-452). Put shortly:
as §1

For the next assay, the target named is T7, ETV3 (Homo sapiens, UniProt P41162-2 1-143).
T7 sequence: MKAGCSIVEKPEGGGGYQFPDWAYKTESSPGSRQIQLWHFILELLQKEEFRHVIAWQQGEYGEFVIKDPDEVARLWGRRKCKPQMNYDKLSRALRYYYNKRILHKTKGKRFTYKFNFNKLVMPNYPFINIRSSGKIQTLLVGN
The procedure, abridged:
as §1

Sequence of ETV6 (P41212 whole entry): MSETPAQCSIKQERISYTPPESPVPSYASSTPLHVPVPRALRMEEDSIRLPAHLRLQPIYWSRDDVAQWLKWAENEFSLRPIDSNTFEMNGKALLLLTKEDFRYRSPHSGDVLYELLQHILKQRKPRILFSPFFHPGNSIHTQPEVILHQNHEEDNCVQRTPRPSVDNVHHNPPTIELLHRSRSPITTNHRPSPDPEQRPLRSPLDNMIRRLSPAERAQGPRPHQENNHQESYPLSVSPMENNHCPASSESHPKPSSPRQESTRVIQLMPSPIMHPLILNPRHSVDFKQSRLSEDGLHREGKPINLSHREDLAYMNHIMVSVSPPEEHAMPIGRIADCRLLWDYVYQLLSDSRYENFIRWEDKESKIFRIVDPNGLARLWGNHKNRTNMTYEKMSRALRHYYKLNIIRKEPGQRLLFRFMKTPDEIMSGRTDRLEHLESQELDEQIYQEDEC

With ATCCCA, the binding signal with ERF is 1.21 fold enrichment (6-mer frequency, TF over GST control); with ETV3L it was 1.1 fold enrichment (6-mer frequency, TF over GST control); with ETS2, 1.03 fold enrichment (6-mer frequency, TF over GST control); with SPDEF it was 1.1 fold enrichment (6-mer frequency, TF over GST control); with ETV7, 1.2 fold enrichment (6-mer frequency, TF over GST control); with ELF5, 1.17 fold enrichment (6-mer frequency, TF over GST control). In addition, the binding signal with ETV6 was 1.12 fold enrichment (6-mer frequency, TF over GST control).

CCCCAC: the binding signal in the assay with ERF was 1.14 fold enrichment (6-mer frequency, TF over GST control); with ETV3L, 1.28 fold enrichment (6-mer frequency, TF over GST control); with ETS2, 1.22 fold enrichment (6-mer frequency, TF over GST control); in the assay with SPDEF, 1.2 fold enrichment (6-mer frequency, TF over GST control); in the assay with ETV7, 1.11 fold enrichment (6-mer frequency, TF over GST control); with ELF5, 1.19 fold enrichment (6-mer frequency, TF over GST control). Further, the binding signal with ETV3 is 1.2 fold enrichment (6-mer frequency, TF over GST control); with ETV6, 1.1 fold enrichment (6-mer frequency, TF over GST control).

Turning to TGCGTA, the binding signal was 1.15 fold enrichment (6-mer frequency, TF over GST control) with ERF; 1.17 fold enrichment (6-mer frequency, TF over GST control) with ETV3L; 1.19 fold enrichment (6-mer frequency, TF over GST control) with ETS2; 1.12 fold enrichment (6-mer frequency, TF over GST control) with SPDEF; 1.01 fold enrichment (6-mer frequency, TF over GST control) with ETV7; 1.1 fold enrichment (6-mer frequency, TF over GST control) in the assay with ELF5. In addition, in the assay with ETV6, the binding signal was 1.11 fold enrichment (6-mer frequency, TF over GST control).

Turning to GGATTT, the binding signal was 1.17 fold enrichment (6-mer frequency, TF over GST control) with ERF; 1.21 fold enrichment (6-mer frequency, TF over GST control) in the assay with ETV3L; 1.24 fold enrichment (6-mer frequency, TF over GST control) with ETS2; 1.57 fold enrichment (6-mer frequency, TF over GST control) with SPDEF; 1.07 fold enrichment (6-mer frequency, TF over GST control) with ETV7; 1.38 fold enrichment (6-mer frequency, TF over GST control) in the assay with ELF5. Besides, the binding signal is 1.21 fold enrichment (6-mer frequency, TF over GST control) with ETV3 and 1.3 fold enrichment (6-mer frequency, TF over GST control) in the assay with ETV6.

With GATTTC, the binding signal with ERF was 1.57 fold enrichment (6-mer frequency, TF over GST control); in the assay with ETV3L, 1.73 fold enrichment (6-mer frequency, TF over GST control); in the assay with ETS2 it was 1.79 fold enrichment (6-mer frequency, TF over GST control); with SPDEF, 1.66 fold enrichment (6-mer frequency, TF over GST control); in the assay with ETV7, 1.56 fold enrichment (6-mer frequency, TF over GST control); with ELF5, 2.07 fold enrichment (6-mer frequency, TF over GST control). In addition, the binding signal with ETV3 was 1.71 fold enrichment (6-mer frequency, TF over GST control); with ETV6 it was 1.8 fold enrichment (6-mer frequency, TF over GST control).

As for TATACC, the binding signal is 1.27 fold enrichment (6-mer frequency, TF over GST control) with ERF; 1.15 fold enrichment (6-mer frequency, TF over GST control) in the assay with ETV3L; 1.24 fold enrichment (6-mer frequency, TF over GST control) with ETS2; 1.26 fold enrichment (6-mer frequency, TF over GST control) with SPDEF; 1.15 fold enrichment (6-mer frequency, TF over GST control) in the assay with ETV7; 1.22 fold enrichment (6-mer frequency, TF over GST control) with ELF5. Moreover, the binding signal with ETV3 is 1.26 fold enrichment (6-mer frequency, TF over GST control); with ETV6, 1.21 fold enrichment (6-mer frequency, TF over GST control).

In the case of AAATTA, the binding signal with ERF was 1.26 fold enrichment (6-mer frequency, TF over GST control); with ETV3L, 1.31 fold enrichment (6-mer frequency, TF over GST control); with ETS2, 1.27 fold enrichment (6-mer frequency, TF over GST control); in the assay with SPDEF, 1.18 fold enrichment (6-mer frequency, TF over GST control); with ETV7 it was 1.32 fold enrichment (6-mer frequency, TF over GST control); with ELF5 it was 1.24 fold enrichment (6-mer frequency, TF over GST control). Also, the binding signal with ETV3 was 1.29 fold enrichment (6-mer frequency, TF over GST control); in the assay with ETV6, 1.25 fold enrichment (6-mer frequency, TF over GST control).

For CAAGAA, the binding signal with ERF is 1.12 fold enrichment (6-mer frequency, TF over GST control); with ETV3L, 1.09 fold enrichment (6-mer frequency, TF over GST control); in the assay with ETS2, 1.07 fold enrichment (6-mer frequency, TF over GST control); in the assay with SPDEF it was 1.06 fold enrichment (6-mer frequency, TF over GST control); in the assay with ETV7, 1.14 fold enrichment (6-mer frequency, TF over GST control); with ELF5, 1.08 fold enrichment (6-mer frequency, TF over GST control). Further, in the assay with ETV6, the binding signal was 1.04 fold enrichment (6-mer frequency, TF over GST control).

For CTCTAA, the binding signal was 1.44 fold enrichment (6-mer frequency, TF over GST control) with ERF; 1.37 fold enrichment (6-mer frequency, TF over GST control) with ETV3L; 1.32 fold enrichment (6-mer frequency, TF over GST control) with ETS2; 1.19 fold enrichment (6-mer frequency, TF over GST control) with SPDEF; 1.27 fold enrichment (6-mer frequency, TF over GST control) with ETV7; 1.34 fold enrichment (6-mer frequency, TF over GST control) with ELF5. Further, the binding signal in the assay with ETV3 is 1.24 fold enrichment (6-mer frequency, TF over GST control); with ETV6 it was 1.26 fold enrichment (6-mer frequency, TF over GST control).

The values above are taken from article PMC7862700, “An all-to-all approach to the identification of sequence-specific readers for epigenetic DNA modifications on cytosine”.
